According to PubChem BioAssay AID1053125 (Broad Institute, 2014):
Potency and affinity values are given separately. Activity calls are given as the source filed them.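 The calls were made as follows: active = viability loss whose fitted half-maximal concentration is at most twice the top valid tested dose; inconclusive = flat curve with 30 to 70% loss, or poor fit; inactive = the rest.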

Assay: viability loss in HepG2 liver cells – cell-based, ATP luminescence, cherry-pick, set 6, cytotoxicity control, dose response (AID 1053125);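 also: negative values mean loss of viability signal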
Conditions: ATP luminescence (CellTiter-Glo), 72 h; series mostly up to 26 µM

Which outcome does the source give for `CC1CCN(C(=O)COc2cccc3c2CCN(Cc2ccccc2)C3=O)CC1` here?
The outcome was “inactive”.

With `CC1CCCCC1NC(=O)CN1C(=O)c2cccc(N)c2C1=O` (stereo not given) as the compound, how does the outcome read?
The outcome was “inactive”.

With `CCOC(=O)c1cc2c(=O)n3ccccc3nc2n(Cc2ccc(Cl)cc2)c1=N` as the compound, how does the outcome read?
The outcome was “inactive”.

Which outcome does the source give for `Clc1ccccc1C1=CC(c2ccco2)n2ncnc2N1` (stereo not given) here?
The outcome was “inactive”.

With `COc1ccc(S(=O)(=O)Cc2ccc(C(=O)N3CCN(Cc4ccccc4)CC3)o2)cc1` as the compound, how does the outcome read?
The outcome was “inactive”.

For `CN1CCN(c2nc3ccccn3c(=O)c2/C=C(\C#N)S(=O)(=O)c2ccccc2)CC1`, which outcome is on record?
Its outcome is “inactive”.

With `Cc1cc(-n2c(=O)c(C#N)cc3c(=O)n4ccccc4nc32)no1` as the compound, how does the outcome read?
Its outcome is “inactive”.

With `CCC(Sc1nc(N)c(NC(=O)c2ccc(OC)cc2)c(=O)[nH]1)C(=O)O` (stereo not given) as the compound, how does the outcome read?
Its outcome is “inactive”.

With `CSCCC1(C(=O)O)NC(c2ccccc2O)C2C(=O)N(C(C)C)C(=O)C21` (stereo not given) as the compound, how does the outcome read?
The outcome was “inactive”.

For `CCN(CC)c1ccc2c(C)c(Cl)c(=O)oc2c1`, which outcome is on record?
Its outcome is “inactive”.

With `CCC(=O)NCCCNc1nc2c(C)cccc2cc1C#N` as the compound, how does the outcome read?
The outcome was “inactive”.

With `CCOC(=O)C1CCCN(CCCc2ccccc2)C1` (stereo not given) as the compound, how does the outcome read?
Its outcome is “inactive”.

For `CCOc1ccc(C(=O)c2cc3ccc(O)cc3oc2=O)cc1`, which outcome is on record?
The outcome was “inactive”.

For `COc1ccc(CCNC(=O)CSc2cn(Cc3cccc(C)c3)c3ccccc23)cc1OC`, which outcome is on record?
The outcome was “inactive”.

For `Cc1cccn2c(=O)c3cc(C(=O)NCCc4ccccc4)c(=N)n(CCCn4ccnc4)c3nc12`, which outcome is on record?
Its outcome is “inactive”.

For `CCOC(=O)c1cc(-c2ccccc2)sc1NC(=O)CSc1nnc(N)s1`, which outcome is on record?
Its outcome is “inactive”.

With `CCn1c(=N)c(S(=O)(=O)c2ccccc2)cc2c(=O)n3ccccc3nc21` as the compound, how does the outcome read?
Its outcome is “inactive”.

For `CC(=O)Oc1ccc(C(=O)Nc2cc(C)on2)cc1`, which outcome is on record?
The outcome was “inactive”.

For `CC(=O)Oc1ccc2cc(-c3nc4ccccc4n3C)c(=O)oc2c1`, which outcome is on record?
The outcome was “inactive”.

Which outcome does the source give for `O=C(O)[C@@H]1CCCN1S(=O)(=O)c1cccc(S(=O)(=O)N2CCC[C@H]2C(=O)O)c1` here?
The outcome was “inactive”.

For `C=CCN1C(=S)CC(c2ccccc2)=Nc2ccccc21`, which outcome is on record?
Its outcome is “inactive”.

Which outcome does the source give for `Cc1noc(C)c1-c1ccc(C(=O)NCCc2ccccc2)c2occc12` here?
Its outcome is “inactive”.

With `O=c1[nH]c2ccccc2nc1/C=C/c1ccccc1` as the compound, how does the outcome read?
Its outcome is “inactive”.

For `COc1cc(C(=O)NCCCNc2nc3c(C)cc(C)cc3cc2C#N)cc(OC)c1OC`, which outcome is on record?
Its outcome is “inactive”.

For `COc1ccc(Br)c(Cn2c(C)c(C(=O)NCc3ccc4c(c3)OCCO4)sc2=O)c1`, which outcome is on record?
The outcome was “inactive”.

For `CCC(C)NC(=S)N1CCN(Cc2ccc3c(c2)OCO3)CC1` (stereo not given), which outcome is on record?
Its outcome is “inactive”.

With `CC(=O)c1cc2c(ccc3ccccc32)oc1=O` as the compound, how does the outcome read?
Its outcome is “inactive”.

With `CCN(c1ccccc1)S(=O)(=O)c1ccc(OC)c(NC(=O)CN(C)C)c1` as the compound, how does the outcome read?
Its outcome is “inactive”.

Which outcome does the source give for `O=C(NNc1cc(N2CCCC2)nc(N2CCCC2)n1)c1ccc([N+](=O)[O-])cc1` here?
Its outcome is “inactive”.

With `COCCNC(=S)N/N=C/c1ccc(-c2ccc([N+](=O)[O-])cc2)o1` as the compound, how does the outcome read?
The outcome was “inactive”.

With `Cc1ccc2c(c1)N(C(=O)CCC(=O)NCCCN1CCOCC1)CC(C)O2` (stereo not given) as the compound, how does the outcome read?
Its outcome is “inactive”.

Which outcome does the source give for `CCCCn1nc(NC(=O)c2cccs2)c2cc3cc(OC)ccc3nc21` here?
The outcome was “inactive”.

For `O=C1c2ccccc2S(=O)(=O)c2cc(N3CCC(C(=O)N4CCCCC4)CC3)ccc21`, which outcome is on record?
Its outcome is “inactive”.

With `Cc1cccn2c(=O)c(/C=C(\C#N)C(N)=O)c(Oc3ccccc3)nc12` as the compound, how does the outcome read?
The outcome was “inactive”.

For `Cc1cc2c(C)cc(=O)oc2c2c1NCCC2`, which outcome is on record?
The outcome was “inactive”.
